Results filed as inconclusive are left out. Active and inactive are the calls of the source. Unless noted, calls come from the whole dose curve; as a rule, active = well fitted curve in the direction sought with a large enough effect in the repeat runs; inconclusive = weak or mixed curves; inactive = no such curve, though single readings can be large; an effect the other way counts as inactive or inconclusive.
Tests used:
[1] = qHTS assay to identify small molecule HDAC inhibitors - cell viability counter screen (AID 1259365); note: series mostly up to about 92 µM; nearly all actives have a fitted effect of over 50% in size
Procedure, shortened: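 To flag cytotoxic hits, 1,500 wild-type HCT-116 cells per well, plated the day before, receive test compounds for 2hr at 37 C before CellTiter-Glo reagent and a luminescence read.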

[2] = qHTS assay to identify small molecule agonists of the sonic hedgehog signaling (Shh) pathway - cell viability counter screen (AID 1259366); note: nearly all actives have a fitted effect of over 50% in size
Procedure, shortened: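 Fluorescence from CellTiter-Fluor reports live cells in this counter screen. NIH/3T3-derived Gli1-Luc reporter cells receive test compounds for 24hr at 37C; reagent goes in at 23hr.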

[3] = qHTS assay to identify small molecule antagonists of the sonic hedgehog signaling (Shh) pathway - cell viability counter screen (AID 1259367); note: nearly all actives have a fitted effect of over 55% in size
Procedure, shortened: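 Cells: 3T3 Gli1-Luc, 2,000/well, 4 hr pre-incubation. Compounds in DMSO, then conditioned medium. Incubation 24 hr, 37C, 5% CO2. CellTiter-Fluor at 23 hr, 1 hr, fluorescence.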

[4] = qHTS assay to identify small molecule agonists of the sonic hedgehog signaling (Shh) pathway (AID 1259368; calls by dose curve; note: series mostly up to about 92 µM; nearly all actives have a fitted effect of over 15% in size)
Procedure, shortened: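 NIH/3T3-derived 3T3Gli1-Luc cells carrying a stably integrated Gli1 response element–firefly luciferase reporter were plated, left 4 hr at 37 C, then given compounds in DMSO for 24 hr. Luminescence was read 30 min after adding luciferase reagent.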

[5] = qHTS assay to identify small molecule antagonists of the sonic hedgehog signaling (Shh) pathway (AID 1259369; calls by dose curve; note: nearly all actives have a fitted effect of over 45% in size)
Procedure, shortened: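 NIH/3T3-derived 3T3Gli1-Luc cells with stably integrated Gli1-Luc reporter were preincubated 4hr at 37 C, then given compounds in DMSO plus Shh conditioned medium and incubated 24hr. Firefly luciferase luminescence read after 30min reagent at room temperature.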

[6] = target: Estrogen receptor beta (Homo sapiens) (UniProt Q92731); experiment: qHTS assay to identify small molecule agonists of the estrogen receptor beta (ER-beta) signaling pathway (AID 1259377; active = well fitted activation curve with a large enough effect in the signal ratio in the repeat runs, not every such curve was filed as active; the % refers to the signal ratio)
Procedure, shortened: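 Screening used GripTite ER-beta-UAS-bla cells held in 2% charcoal-stripped FBS medium. After overnight (16 hr) compound incubation at 37C, beta-lactamase activity was detected with a FRET substrate by fluorescence.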

[7] = target: Estrogen receptor beta (Homo sapiens) (UniProt Q92731); experiment: qHTS assay to identify small molecule antagonists of the estrogen receptor beta (ER-beta) signaling pathway (AID 1259378; active = well fitted inhibition curve with a large enough effect in the signal ratio in the repeat runs, not every such curve was filed as active; the % refers to the signal ratio)
Procedure, shortened: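 Antagonist mode: compounds added to beta-lactamase reporter HEK293T ER-beta-UAS cells stimulated with E2 (1nM final), 16 hr at 37C. LiveBLAzer B/G FRET substrate, 2 hours room temperature, fluorescence read-out.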

[8] = qHTS assay to identify small molecule agonists of the androgen receptor (AR) signaling pathway in the presence of an antagonist - cell viability counter screen (AID 1259379); note: series mostly up to about 92 µM; nearly all actives have a fitted effect of over 25% in size
Procedure, shortened: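 MDA-kb2 human breast carcinoma cells (stable MMTV-luciferase, AR/GR responsive) were seeded 3,000 cells/well, pre-incubated 5 hr at 37C without CO2, then given 3.0uM nilutamide and compounds at 15 concentrations for 16 hr. Viability was read by CellTiter-Fluor fluorescence.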

[9] = qHTS assay to identify small molecule agonists of the estrogen receptor beta (ER-beta) signaling pathway - cell viability counter screen (AID 1259380); note: nearly all actives have a fitted effect of over 30% in size
Procedure, shortened: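 ER-beta-UAS-bla HEK293T cells in medium with 2% charcoal-stripped FBS were preincubated 6 hr at 37C, dosed with compound in DMSO for 16 hr, then after the bla read, CellTiter-Glo was added for 30 min at room temperature; luminescence recorded.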

[10] = qHTS assay to identify small molecule antagonists of the estrogen receptor beta (ER-beta) signaling pathway - cell viability counter screen (AID 1259382);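 note: HEK293T cells carrying ER-beta-UAS-bla reporter stimulated with estradiol; series mostly up to about 92 µM; nearly all actives have a fitted effect of over 55% in size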
Procedure, shortened: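 ER-beta-UAS-bla HEK293T cells (2,000/well, 2% charcoal-stripped FBS) were pre-incubated 6 hr at 37C, then given compound plus 1nM final 17-beta-estradiol for 16 hr. Viability was read in the same wells by CellTiter-Glo luminescence after 30 min at room temperature.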

[11] = target: Estrogen receptor (Homo sapiens) (UniProt P03372); experiment: qHTS assay to identify small molecule agonists of the estrogen receptor alpha (ER-alpha) signaling pathway in the presence of an antagonist (AID 1259383; calls by dose curve; note: top concentration of the series differs between compounds; nearly all actives have a fitted effect of over 15% in size)
Procedure, shortened: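 VM7Luc4E2 cells (endogenous full-length ER-alpha, 4×ERE-luciferase) were precultured 5 days in phenol red-free medium with 10% charcoal-stripped FBS, given 10.0nM ICI-182,780 (final), then treated with compounds at 15 concentrations for 22hr at 37C; luminescence read with ONE-Glo.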

[12] = qHTS assay to identify small molecule agonists or antagonists of the thyroid stimulating hormone receptor (TSHR) signaling pathway - wild type cell line counter screen (AID 1259384; calls by dose curve)
Procedure, shortened: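 Counter screen in untransfected Hek293: compounds (15-point titration, triplicate) plus phosphodiesterase inhibitor Ro20-1724 added after 18 h plating; 30 min RT. Intracellular cAMP via competitive d2/cryptate immunoassay, 1 h incubation.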

[13] = target: Thyrotropin receptor (Homo sapiens) (UniProt P16473); experiment: qHTS assay to identify small molecule antagonists of the thyroid stimulating hormone receptor (TSHR) signaling pathway (AID 1259385; calls by dose curve; note: nearly all actives have a fitted effect of over 20% in size)
Procedure, shortened: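 Antagonist mode: compound-treated TSHR-expressing HEK293 cells were stimulated with 1.5 ng/mL TSH (final) in presence of Ro20-1724 for 30 min at RT. HTRF cAMP detection after 1 h; each compound tested at 15 concentrations, triplicate.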

[14] = qHTS assay to identify small molecule agonists of the estrogen receptor alpha (ER-alpha) signaling pathway in the presence of an antagonist - cell viability counter screen (AID 1259386);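 note: series mostly up to about 92 µM; cells exposed to compounds for 22 h at 37 °C before the viability read; nearly all actives have a fitted effect of over 30% in size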
Procedure, shortened: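 VM7Luc4E2 cells (endogenous full-length ER-alpha, 4×ERE-luciferase) were held 5 days in phenol red-free medium with 10% charcoal-stripped FBS, plated, then given 10.0nM ICI-182,780 and compounds at 15 concentrations for 22hr at 37C; viability read by CellTiter-Fluor fluorescence.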

[15] = target: Progesterone receptor (Homo sapiens) (UniProt P06401); experiment: qHTS assay to identify small molecule agonists of the progesterone receptor (PR) signaling pathway (AID 1346784; calls by dose curve; note: nearly all actives have a fitted effect of over 30% in size)
Procedure, shortened: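 Seed PR-UAS-bla HEK 293T cells (2% charcoal-stripped FBS), incubate 6 hr at 37C; add compounds in DMSO, 16 hr at 37C; add LiveBLAzer B/G substrate, 2 hr RT; read fluorescence intensity.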

[16] = target: Progesterone receptor (Homo sapiens) (UniProt P06401); experiment: qHTS assay to identify small molecule antagonists of the progesterone receptor (PR) signaling pathway (AID 1346795; active = well fitted inhibition curve with a large enough effect in the signal ratio in the repeat runs, not every such curve was filed as active; the % refers to the signal ratio)
Procedure, shortened: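 Screening used a GripTite HEK293T line with PR-responsive UAS-beta-lactamase. Cells were challenged with compound in the presence of 1 nM R5020 final for 16 hr at 37C; B/G FRET substrate, 2 hr room temperature, fluorescence.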

[17] = qHTS assay to identify small molecule agonists of the progesterone receptor (PR) signaling pathway - cell viability counter screen (AID 1346799; calls by dose curve; note: nearly all actives have a fitted effect of over 45% in size)
Procedure, shortened: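 Using the same plates as the PR reporter screen, HEK293T PR-UAS-bla cells received compounds for 16 hr at 37C and were then lysed with CellTiter-Glo; luminescence was read 30 min later at room temperature.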

[18] = qHTS assay to identify small molecule antagonists of the TGF-beta/Smad signaling pathway - cell viability counter screen (AID 1346824); note: nearly all actives have a fitted effect of over 50% in size
Procedure, shortened: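 Cytotoxicity counter-screen run in the same wells as the beta-lactamase Smad reporter read: CellTiter-Glo luminescence after 30 min at room temperature. HEK 293T SBE-bla cells had 5 hr compound exposure at 37 C with TGF-beta1 (0.25 ng/mL stock).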

[19] = qHTS assay to identify small molecule antagonists of the progesterone receptor (PR) signaling pathway - cell viability counter screen (AID 1346798); note: series mostly up to about 92 µM; nearly all actives have a fitted effect of over 50% in size
Procedure, shortened: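 Measures cytotoxicity in parallel with the PR antagonist reporter read: HEK293T PR-UAS-bla cells get compound and R5020 for 16 hr, and remaining viable cells are quantified by CellTiter-Glo luminescence.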

[20] = target: Androgen receptor (Homo sapiens) (UniProt P10275); experiment: qHTS assay to identify small molecule agonists of the androgen receptor (AR) signaling pathway in the presence of an antagonist (AID 1259381; calls by dose curve; note: nearly all actives have a fitted effect of over 15% in size)
Procedure, shortened: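 MDA-kb2 human breast carcinoma cells carrying an MMTV-luciferase reporter (AR- and GR-responsive) were treated with compounds at 15 concentrations plus 3.0uM final nilutamide for 16hr at 37C without CO2; luminescence was read after ONE-Glo addition.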

Measured: Potency

Androgen receptor (Homo sapiens), sequence (P10275 whole entry, looked up): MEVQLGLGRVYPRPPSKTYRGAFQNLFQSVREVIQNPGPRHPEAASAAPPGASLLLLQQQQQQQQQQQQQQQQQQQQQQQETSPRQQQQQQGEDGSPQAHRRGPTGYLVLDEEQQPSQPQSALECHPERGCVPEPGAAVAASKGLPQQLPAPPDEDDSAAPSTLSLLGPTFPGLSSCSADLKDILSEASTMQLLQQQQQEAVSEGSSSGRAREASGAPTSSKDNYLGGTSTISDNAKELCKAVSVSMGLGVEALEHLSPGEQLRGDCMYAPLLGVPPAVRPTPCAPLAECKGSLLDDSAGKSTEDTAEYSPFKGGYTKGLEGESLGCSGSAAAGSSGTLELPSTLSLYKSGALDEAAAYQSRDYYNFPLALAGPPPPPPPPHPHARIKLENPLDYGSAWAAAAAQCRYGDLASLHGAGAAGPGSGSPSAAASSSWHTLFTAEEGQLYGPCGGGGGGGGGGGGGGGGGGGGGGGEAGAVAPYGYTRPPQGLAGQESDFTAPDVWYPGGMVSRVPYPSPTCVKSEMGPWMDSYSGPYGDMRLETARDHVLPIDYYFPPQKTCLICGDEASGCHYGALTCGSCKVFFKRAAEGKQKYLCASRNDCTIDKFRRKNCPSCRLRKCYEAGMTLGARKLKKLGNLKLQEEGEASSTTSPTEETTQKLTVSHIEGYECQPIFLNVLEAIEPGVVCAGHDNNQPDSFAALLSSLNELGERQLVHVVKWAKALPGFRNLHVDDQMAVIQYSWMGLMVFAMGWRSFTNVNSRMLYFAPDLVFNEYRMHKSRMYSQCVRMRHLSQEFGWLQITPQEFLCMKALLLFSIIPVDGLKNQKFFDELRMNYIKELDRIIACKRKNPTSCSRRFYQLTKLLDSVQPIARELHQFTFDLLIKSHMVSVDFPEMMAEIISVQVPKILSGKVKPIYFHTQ
Estrogen receptor (Homo sapiens), sequence (P03372 whole entry, looked up): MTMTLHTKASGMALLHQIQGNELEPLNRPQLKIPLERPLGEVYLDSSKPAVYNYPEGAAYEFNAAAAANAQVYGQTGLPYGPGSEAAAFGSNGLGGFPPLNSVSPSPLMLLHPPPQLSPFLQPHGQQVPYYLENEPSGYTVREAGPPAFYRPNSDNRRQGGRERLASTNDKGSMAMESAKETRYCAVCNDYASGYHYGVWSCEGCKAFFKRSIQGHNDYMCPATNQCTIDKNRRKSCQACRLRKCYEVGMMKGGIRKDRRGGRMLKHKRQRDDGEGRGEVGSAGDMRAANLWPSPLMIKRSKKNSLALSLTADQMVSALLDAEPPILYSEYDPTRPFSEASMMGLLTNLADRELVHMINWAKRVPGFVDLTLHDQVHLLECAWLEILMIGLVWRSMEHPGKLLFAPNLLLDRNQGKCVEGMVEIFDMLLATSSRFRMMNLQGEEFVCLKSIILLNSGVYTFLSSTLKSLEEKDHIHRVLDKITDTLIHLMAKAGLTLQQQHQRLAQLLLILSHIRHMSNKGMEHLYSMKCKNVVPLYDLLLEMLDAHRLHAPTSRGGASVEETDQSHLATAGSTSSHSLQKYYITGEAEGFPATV
Progesterone receptor (Homo sapiens), sequence (P06401 whole entry, looked up): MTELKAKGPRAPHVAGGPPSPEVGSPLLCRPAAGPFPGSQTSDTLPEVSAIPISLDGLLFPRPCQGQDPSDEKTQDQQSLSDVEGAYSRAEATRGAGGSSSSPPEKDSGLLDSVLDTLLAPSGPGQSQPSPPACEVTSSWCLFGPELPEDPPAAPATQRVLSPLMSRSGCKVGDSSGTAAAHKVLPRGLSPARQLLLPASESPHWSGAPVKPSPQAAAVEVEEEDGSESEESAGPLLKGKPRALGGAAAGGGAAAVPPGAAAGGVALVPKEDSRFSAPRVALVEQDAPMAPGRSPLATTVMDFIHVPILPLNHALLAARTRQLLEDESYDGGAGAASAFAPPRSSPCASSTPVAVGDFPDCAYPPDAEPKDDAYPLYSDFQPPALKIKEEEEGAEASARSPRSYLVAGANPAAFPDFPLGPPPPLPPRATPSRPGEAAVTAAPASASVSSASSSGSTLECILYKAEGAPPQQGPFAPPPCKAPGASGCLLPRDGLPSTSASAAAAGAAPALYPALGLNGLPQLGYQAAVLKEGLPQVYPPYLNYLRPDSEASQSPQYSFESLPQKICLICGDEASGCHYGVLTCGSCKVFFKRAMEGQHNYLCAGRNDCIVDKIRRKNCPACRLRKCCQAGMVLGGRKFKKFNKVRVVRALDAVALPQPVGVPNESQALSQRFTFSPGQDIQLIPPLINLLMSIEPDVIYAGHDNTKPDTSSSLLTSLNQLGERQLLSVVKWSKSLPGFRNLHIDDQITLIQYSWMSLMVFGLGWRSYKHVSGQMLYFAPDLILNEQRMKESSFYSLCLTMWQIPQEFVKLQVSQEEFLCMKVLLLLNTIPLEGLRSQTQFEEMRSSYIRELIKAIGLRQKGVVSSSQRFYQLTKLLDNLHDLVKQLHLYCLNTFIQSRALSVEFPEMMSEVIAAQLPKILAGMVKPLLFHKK
Thyrotropin receptor (Homo sapiens), sequence (P16473 whole entry, looked up): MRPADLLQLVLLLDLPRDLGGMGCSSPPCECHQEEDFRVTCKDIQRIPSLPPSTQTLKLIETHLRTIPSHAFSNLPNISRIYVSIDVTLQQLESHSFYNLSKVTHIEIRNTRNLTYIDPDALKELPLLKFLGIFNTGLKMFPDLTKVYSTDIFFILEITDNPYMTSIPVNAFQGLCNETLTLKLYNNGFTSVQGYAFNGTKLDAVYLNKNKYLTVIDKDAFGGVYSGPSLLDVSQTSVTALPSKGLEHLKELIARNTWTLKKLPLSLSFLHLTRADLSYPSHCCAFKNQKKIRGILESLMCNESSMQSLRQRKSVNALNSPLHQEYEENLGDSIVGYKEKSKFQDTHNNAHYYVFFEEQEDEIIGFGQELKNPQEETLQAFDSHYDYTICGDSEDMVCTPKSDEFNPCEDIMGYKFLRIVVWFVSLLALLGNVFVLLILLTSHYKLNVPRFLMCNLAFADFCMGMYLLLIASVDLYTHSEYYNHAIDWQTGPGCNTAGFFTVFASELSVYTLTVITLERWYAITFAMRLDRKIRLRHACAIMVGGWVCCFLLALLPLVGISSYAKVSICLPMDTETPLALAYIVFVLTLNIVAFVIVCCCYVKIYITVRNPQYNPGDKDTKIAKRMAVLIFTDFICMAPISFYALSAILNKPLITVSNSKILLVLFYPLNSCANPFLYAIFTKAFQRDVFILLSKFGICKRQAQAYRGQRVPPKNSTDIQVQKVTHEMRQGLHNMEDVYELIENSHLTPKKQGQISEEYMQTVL
Estrogen receptor beta (Homo sapiens), sequence (Q92731 whole entry, looked up): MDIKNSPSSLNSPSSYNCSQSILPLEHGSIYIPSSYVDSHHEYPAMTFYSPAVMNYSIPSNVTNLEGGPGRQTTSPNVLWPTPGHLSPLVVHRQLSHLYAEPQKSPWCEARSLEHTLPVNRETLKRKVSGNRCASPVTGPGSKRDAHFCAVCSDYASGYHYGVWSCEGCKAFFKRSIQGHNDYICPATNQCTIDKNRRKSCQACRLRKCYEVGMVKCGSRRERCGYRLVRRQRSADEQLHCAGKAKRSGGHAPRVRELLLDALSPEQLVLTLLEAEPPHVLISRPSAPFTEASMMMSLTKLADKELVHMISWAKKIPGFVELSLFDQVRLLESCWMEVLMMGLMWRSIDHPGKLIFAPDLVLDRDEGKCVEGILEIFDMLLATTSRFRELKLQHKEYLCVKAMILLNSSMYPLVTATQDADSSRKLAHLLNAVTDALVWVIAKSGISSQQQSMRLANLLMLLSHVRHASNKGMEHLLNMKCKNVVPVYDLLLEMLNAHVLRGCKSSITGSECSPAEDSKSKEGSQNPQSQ

CCCCN1C(=O)c2ccccc2C1=O
inactive: [1] | [2] | [3] | [4] | [5] | [6] | [7] | [8] | [9] | [10] | [11] | [12] | [13] | [14] | [15] | [16] | [17] | [18]

CC/C=C\CCCCCCCCCCOC(C)=O
inactive: [1] | [2] | [3] | [4] | [5] | [6] | [7] | [8] | [9] | [10] | [11] | [12] | [13] | [14] | [15] | [16] | [19] | [18]

c1coc(Cn2cccc2)c1
inactive: [1] | [2] | [3] | [4] | [5] | [6] | [7] | [8] | [9] | [10] | [11] | [12] | [13] | [14] | [15] | [16] | [19] | [17] | [18]

Cc1cc(=O)oc2cc(O[C@@H]3SC[C@@H](O)[C@H](O)[C@H]3O)ccc12
inactive: [1] | [2] | [3] | [4] | [5] | [6] | [7] | [8] | [9] | [20] | [10] | [11] | [12] | [13] | [14] | [15] | [16] | [19] | [17] | [18]

COc1ccccc1N1CCN(CC(O)COc2cc(OC)c(OC)c(OC)c2)CC1 (centres undefined)
inactive: [1] | [2] | [3] | [4] | [5] | [6] | [7] | [8] | [9] | [10] | [11] | [12] | [13] | [14] | [15] | [16] | [19] | [18]

C=C(C)C(=O)OCCCC
inactive: [1] | [2] | [3] | [4] | [5] | [6] | [7] | [8] | [9] | [20] | [10] | [12] | [13] | [14] | [19] | [17] | [18]

N[C@H]1C(O)O[C@H](CO)[C@@H](O)[C@@H]1O (some centres undefined)
inactive: [1] | [2] | [3] | [4] | [5] | [6] | [7] | [8] | [9] | [20] | [10] | [11] | [12] | [13] | [14] | [15] | [19] | [17] | [18]

CCCCS
inactive: [1] | [2] | [3] | [4] | [5] | [6] | [7] | [8] | [9] | [10] | [11] | [12] | [14] | [15] | [16] | [19] | [18]

CCc1ncc(C)[nH]1
inactive: [1] | [2] | [3] | [4] | [5] | [6] | [7] | [8] | [9] | [20] | [12] | [13] | [14] | [15] | [19] | [18]

O=S(=O)(O)c1cc(I)c(O)c2ncccc12
inactive: [1] | [2] | [3] | [4] | [5] | [6] | [7] | [8] | [9] | [10] | [12] | [13] | [14] | [15] | [16] | [19] | [18]

CC(C)(C)C(=O)CC(=O)C(C)(C)C
inactive: [1] | [2] | [3] | [4] | [5] | [6] | [7] | [8] | [9] | [10] | [11] | [12] | [13] | [14] | [15] | [19] | [18]

O=S(=O)(O)c1ccc(Cl)cc1
inactive: [1] | [2] | [3] | [4] | [5] | [6] | [7] | [8] | [9] | [10] | [11] | [14] | [15] | [16] | [19] | [17] | [18]

CC(O)C(CO)C(C)O (centres undefined)
inactive: [1] | [2] | [3] | [4] | [5] | [6] | [7] | [8] | [9] | [20] | [10] | [11] | [12] | [13] | [14] | [15] | [16] | [17] | [18]

CC(C)(C)NCC(O)COc1cccc2c1CCC(=O)N2 (centres undefined)
inactive: [1] | [2] | [3] | [4] | [5] | [6] | [7] | [8] | [9] | [20] | [10] | [12] | [13] | [14] | [15] | [16] | [19] | [17] | [18]

CC(C)C(C)C
inactive: [1] | [2] | [3] | [4] | [5] | [6] | [7] | [8] | [9] | [10] | [12] | [13] | [14] | [15] | [16] | [19] | [17] | [18]
